The values that follow come from PubChem BioAssay.

Test [1] in a line: small molecules captured by biotinylated probe aFSTL3 – biochemical, small-molecule microarray, fluorescence 635/667, stem cell growth factor project, primary screen (AID 1064).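 Also: measures binding of the biotinylated anti-FSTL3 antibody to printed compounds.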 As to conditions: higher = more signal.
A short description of test [2]: binders from COS7 lysate, DM2A8 probe, primary screen, torsin A project, cell lysate, small-molecule microarray, fluorescence 635/667 (AID 1065). As to conditions: higher = more signal, COS7 lysate expressing mutant human TOR1A.
Test [3] can be described thus: small molecules captured by biotinylated probe aFGF2 – biochemical, small-molecule microarray, fluorescence 635/667, stem cell growth factor project, primary screen (AID 1067).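 Also: measures binding of biotinylated aFGF2 protein to printed compounds on slides; z-score merges feature fluorescence and signal-to-noise across triplicate slides.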 As to conditions: higher = more signal.
Test [4] in a line: small molecules captured by biotinylated probe aFGF10 – biochemical, small-molecule microarray, fluorescence 635/667, stem cell growth factor project, primary screen (AID 1071).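 Also: score merges 667 nm spot intensity and signal to noise from triplicate slides.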 As to conditions: higher = more signal.
Test [5] has as its target Neurogenic locus notch homolog protein 2 (Homo sapiens) (UniProt Q04721). Put plainly: small molecules binding Notch2 protein – biochemical, small-molecule microarray, 635 nm fluorescence, stem cell growth factors, primary screen (AID 1073). As to conditions: higher = more signal.
Test [6] deals with Pro-neuregulin-1, membrane-bound isoform (Homo sapiens) (UniProt Q02297). The test is described as follows: small molecules binding neuregulin-1 protein – biochemical, small-molecule microarray, fluorescence 635/667, psychiatric disease protein project, primary screen (AID 1075).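 Also: score combines 667 nm spot fluorescence with signal to noise.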 As to conditions: NRG1 binding, 635 nm fluorescence, higher = more signal.
Test [7] deals with Neuregulin-1 EGF-like domain. The test is described as follows: small molecules binding NRG1 EGF domain – biochemical, small-molecule microarray, 635 nm fluorescence, primary screen (AID 1081).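 Also: binding of the protein to compounds printed on small-molecule microarray slides.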 As to conditions: higher = more signal.
Test [8] in a line: FRG1 expression reporter modulators in myotubes – cell-based, C2C12 myotubes, firefly/Renilla luciferase, luminescence, FRG1 inhibition for FSHD, primary screen (AID 1084). As to conditions: FRG1 promoter luciferase, higher = more signal, called active from +8 up or from −8 down.
A short description of test [9]: small molecules captured by biotinylated probe aFST – biochemical, small-molecule microarray, fluorescence 635/667, stem cell growth factor project, primary screen (AID 1086).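 Also: score merges 667 nm fluorescence with signal-to-noise of each printed compound spot.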 As to conditions: higher = more signal.
Test [10] in a line: binders of probe aHhip on microarray, primary screen, stem cell growth factor project, biochemical, small-molecule microarray, fluorescence 635/667 (AID 1087).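 Also: score merges spot fluorescence at 667nm with spot signal to noise ratio.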 As to conditions: higher = more signal.
Test [11] deals with PRMT1 (protein arginine N-methyltransferase 1). The test is described as follows: small molecules binding arginine methyltransferase PRMT1 – biochemical, small-molecule microarray, 635 nm fluorescence, primary screen (AID 1088).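 Also: binding of Prmt1 protein to compounds spotted on small-molecule microarray slides.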 As to conditions: higher = more signal.
Test [12] is described as follows: growth effects on S. cerevisiae YJM789 – YJM789 clinical isolate, OD600, 24 h, basal, primary screen (AID 1089).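 Also: growth of clinical yeast isolate S. cerevisiae YJM 789 seeded 1000 cells per well; test concentration not given here.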 As to conditions: higher = more signal, called active from +8 up or from −8 down.
Test [13] can be described thus: S. pombe growth modifiers, basal conditions – strain 972, OD600, 24 h, no modulator, primary screen (AID 1090).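 Also: basal condition with compound alone and no growth modifier present; test concentration not given here.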 As to conditions: S. pombe 972 growth, higher = more signal, called active from +8 up or from −8 down.
Test [14] can be described thus: budding yeast growth modifiers under rapamycin – strain BY4716, OD600, 96 h, primary screen (AID 1091). Also: test concentration not given here. As to conditions: S. cerevisiae BY4716 + rapamycin, higher = more signal, called active from +8 up or from −8 down.
In test [15] the target is Torsin-1A-interacting protein 2 (Homo sapiens) (UniProt Q8NFQ8). The test is described as follows: small molecules binding lysate-expressed LULL1 – cell lysate, human LULL1 lysate, 635/667 nm fluorescence, primary screen (AID 1092).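 Also: probe is lysate of COS7 cells overexpressing human LULL1; score merges per-feature 667 nm fluorescence with signal-to-noise.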 As to conditions: small-molecule microarray, hLULL1 lysate binding, 635 nm fluorescence; higher = more signal.
Test [16] is described as follows: optical density change of DRC41 E. coli – strain DRC41, OD650, 24 h, E. coli filamentation project, primary screen (AID 1093).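 Also: MC1000 strain lacking acrAB efflux and sulA so SOS filamentation is blocked; test concentration not given here.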 As to conditions: E. coli DRC41 growth, higher = more signal, called active from +8 up or from −8 down.
Test [17] is described as follows: probe aLefty2 binding to arrayed compounds – biochemical, biotinylated probe, 635/667 nm fluorescence, primary screen (AID 1094).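 Also: score merges spot fluorescence near 667 nm with spot signal-to-noise ratio.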 As to conditions: small-molecule microarray, higher = more signal.
The test system of test [18] is Noggin (protein binding on small-molecule microarray). Put plainly: small molecules binding Noggin protein – biochemical, 635/667 nm fluorescence, primary screen (AID 1095).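 Also: score merges 667 nm feature fluorescence with signal to noise over triplicate slides.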 As to conditions: 635 nm fluorescence, higher = more signal.
Test [19] has as its target Neurogenic locus notch homolog protein 3 (Homo sapiens) (UniProt Q9UM47). Put plainly: small molecules binding NOTCH3 protein – biochemical, 635/667 nm fluorescence, primary screen (AID 1096). As to conditions: small-molecule microarray, 635 nm fluorescence, higher = more signal.
Test [20] in a line: probe aEGFR binding to arrayed compounds – biochemical, biotinylated probe, 635/667 nm fluorescence, primary screen (AID 1097).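 Also: probe is a biotinylated anti-EGFR antibody binding compounds printed on slides; score combines fluorescence near 667 nm and signal to noise of each spot.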 As to conditions: small-molecule microarray, higher = more signal.

Structures are written as SMILES. Activity calls are given as the source filed them.

Neurogenic locus notch homolog protein 3 (Homo sapiens), sequence (Q9UM47 whole entry, looked up): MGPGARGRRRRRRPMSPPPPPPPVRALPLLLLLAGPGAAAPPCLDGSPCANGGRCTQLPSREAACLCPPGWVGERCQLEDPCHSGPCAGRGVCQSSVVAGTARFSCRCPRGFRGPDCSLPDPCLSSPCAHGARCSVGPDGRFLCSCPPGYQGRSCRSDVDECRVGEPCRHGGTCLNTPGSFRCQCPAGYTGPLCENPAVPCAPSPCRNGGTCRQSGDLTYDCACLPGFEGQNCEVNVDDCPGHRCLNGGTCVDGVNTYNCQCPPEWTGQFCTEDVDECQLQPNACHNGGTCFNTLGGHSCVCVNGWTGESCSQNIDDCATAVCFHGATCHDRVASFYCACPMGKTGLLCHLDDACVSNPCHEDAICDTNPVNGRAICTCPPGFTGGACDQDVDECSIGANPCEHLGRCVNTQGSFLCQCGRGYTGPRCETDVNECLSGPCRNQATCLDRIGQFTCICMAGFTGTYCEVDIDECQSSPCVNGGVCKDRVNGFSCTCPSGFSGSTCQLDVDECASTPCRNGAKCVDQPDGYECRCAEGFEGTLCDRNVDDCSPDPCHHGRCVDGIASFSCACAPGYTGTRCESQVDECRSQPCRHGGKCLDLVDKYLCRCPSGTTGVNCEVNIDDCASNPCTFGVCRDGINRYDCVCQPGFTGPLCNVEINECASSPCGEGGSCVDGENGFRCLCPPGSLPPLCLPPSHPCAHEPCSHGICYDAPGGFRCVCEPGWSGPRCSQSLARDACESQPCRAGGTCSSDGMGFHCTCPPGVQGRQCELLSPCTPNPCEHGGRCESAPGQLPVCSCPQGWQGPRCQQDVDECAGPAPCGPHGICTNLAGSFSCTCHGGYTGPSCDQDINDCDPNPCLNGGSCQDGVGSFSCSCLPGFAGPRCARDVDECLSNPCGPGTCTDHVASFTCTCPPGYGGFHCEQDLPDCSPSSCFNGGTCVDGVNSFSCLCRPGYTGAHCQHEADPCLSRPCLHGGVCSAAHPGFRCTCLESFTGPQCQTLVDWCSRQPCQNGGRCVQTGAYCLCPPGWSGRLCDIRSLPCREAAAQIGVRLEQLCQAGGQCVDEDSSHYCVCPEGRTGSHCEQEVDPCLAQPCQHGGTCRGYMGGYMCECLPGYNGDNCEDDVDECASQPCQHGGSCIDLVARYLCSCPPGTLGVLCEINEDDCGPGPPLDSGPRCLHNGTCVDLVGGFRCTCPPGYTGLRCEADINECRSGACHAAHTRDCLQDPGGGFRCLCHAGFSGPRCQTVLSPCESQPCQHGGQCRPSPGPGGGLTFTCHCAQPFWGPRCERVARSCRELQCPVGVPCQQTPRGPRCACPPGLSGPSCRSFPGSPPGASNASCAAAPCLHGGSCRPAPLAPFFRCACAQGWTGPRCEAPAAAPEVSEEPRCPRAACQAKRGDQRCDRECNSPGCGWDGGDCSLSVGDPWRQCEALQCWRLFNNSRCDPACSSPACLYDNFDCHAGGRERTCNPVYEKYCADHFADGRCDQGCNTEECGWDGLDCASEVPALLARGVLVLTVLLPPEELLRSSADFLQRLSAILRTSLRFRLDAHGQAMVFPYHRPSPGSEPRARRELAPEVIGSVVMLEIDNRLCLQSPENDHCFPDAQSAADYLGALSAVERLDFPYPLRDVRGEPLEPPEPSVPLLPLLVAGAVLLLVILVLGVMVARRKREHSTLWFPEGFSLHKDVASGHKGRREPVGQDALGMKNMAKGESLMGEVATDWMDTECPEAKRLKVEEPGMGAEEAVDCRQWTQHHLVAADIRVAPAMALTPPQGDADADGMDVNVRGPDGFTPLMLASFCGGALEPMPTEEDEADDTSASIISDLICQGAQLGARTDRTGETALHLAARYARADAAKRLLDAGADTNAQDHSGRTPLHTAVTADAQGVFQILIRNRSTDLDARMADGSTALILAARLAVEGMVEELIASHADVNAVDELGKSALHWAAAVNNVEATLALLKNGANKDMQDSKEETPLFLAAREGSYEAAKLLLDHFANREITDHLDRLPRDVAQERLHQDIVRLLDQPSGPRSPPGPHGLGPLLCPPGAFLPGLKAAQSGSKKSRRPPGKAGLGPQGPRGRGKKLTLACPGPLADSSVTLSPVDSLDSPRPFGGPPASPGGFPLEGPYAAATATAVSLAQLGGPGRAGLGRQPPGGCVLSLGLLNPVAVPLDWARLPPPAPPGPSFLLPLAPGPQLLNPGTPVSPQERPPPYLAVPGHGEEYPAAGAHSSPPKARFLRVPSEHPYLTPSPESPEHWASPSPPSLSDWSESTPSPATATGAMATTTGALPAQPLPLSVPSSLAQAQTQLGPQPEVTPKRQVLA
Pro-neuregulin-1, membrane-bound isoform (Homo sapiens), sequence (Q02297 whole entry, looked up, the tested form may be a part, canonical isoform): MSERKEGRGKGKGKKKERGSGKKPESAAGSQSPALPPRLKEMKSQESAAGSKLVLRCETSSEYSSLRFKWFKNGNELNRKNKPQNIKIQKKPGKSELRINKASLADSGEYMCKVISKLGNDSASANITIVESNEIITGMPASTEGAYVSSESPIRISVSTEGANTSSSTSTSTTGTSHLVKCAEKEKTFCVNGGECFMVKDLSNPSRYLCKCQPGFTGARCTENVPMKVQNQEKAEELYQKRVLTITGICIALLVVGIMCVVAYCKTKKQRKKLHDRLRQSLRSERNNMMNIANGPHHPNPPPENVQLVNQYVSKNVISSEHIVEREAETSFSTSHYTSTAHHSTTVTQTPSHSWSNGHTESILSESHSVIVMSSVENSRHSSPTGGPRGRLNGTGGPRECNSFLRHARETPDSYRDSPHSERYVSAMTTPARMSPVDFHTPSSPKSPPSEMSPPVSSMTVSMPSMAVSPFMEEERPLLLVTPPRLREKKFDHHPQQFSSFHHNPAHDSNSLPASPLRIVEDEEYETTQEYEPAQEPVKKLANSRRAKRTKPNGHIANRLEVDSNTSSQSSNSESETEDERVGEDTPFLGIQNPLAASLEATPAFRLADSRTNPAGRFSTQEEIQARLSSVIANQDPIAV
Torsin-1A-interacting protein 2 (Homo sapiens), sequence (Q8NFQ8 whole entry, looked up): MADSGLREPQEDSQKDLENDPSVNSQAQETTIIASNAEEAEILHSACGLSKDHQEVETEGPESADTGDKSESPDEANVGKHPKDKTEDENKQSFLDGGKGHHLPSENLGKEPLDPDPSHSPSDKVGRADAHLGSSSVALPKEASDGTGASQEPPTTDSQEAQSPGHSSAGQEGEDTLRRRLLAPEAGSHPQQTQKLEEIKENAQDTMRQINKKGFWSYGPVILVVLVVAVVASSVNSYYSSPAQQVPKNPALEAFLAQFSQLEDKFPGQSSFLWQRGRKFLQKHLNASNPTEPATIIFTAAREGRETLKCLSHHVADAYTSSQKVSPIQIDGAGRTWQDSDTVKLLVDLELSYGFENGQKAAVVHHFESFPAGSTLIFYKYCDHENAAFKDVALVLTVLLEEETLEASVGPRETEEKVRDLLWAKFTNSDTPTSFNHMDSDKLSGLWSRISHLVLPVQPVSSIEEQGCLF

As to `C[C@H]1C2=C3C(CC[C@H]4C(OCc5ccc(F)cc5C(F)(F)F)OC[C@](C)([C@@H]34)N(C(=O)OC(C)(C)C)C2)C(CO)C1CO` (stereo not given in full), the composite z-score in [1] was 0.0721; in test [2], -0.249; in [3], 0.0506; in test [4], -0.0807; in [5] it was 1.57; in test [6] it was 1.76. Further, the composite z-score came out at 0.572 in test [7]; 1.72 in [9]; 0.2 in test [10]; 0.889 in test [11]; 3.04 in test [15]; 0.606 in test [17]. Besides, the composite z-score in test [18] is -0.904; in test [19], 1.05; in test [20], 0.0149. Besides, the z-score is 0.133 (inactive) in test [8]; 0.24 (inactive) in test [12]; -3.71 (inactive) in test [13]; 0.0345 (inactive) in test [14]; -1.5 (inactive) in test [16].

Regarding `NCCCCCCNC(=O)[C@H]1C[C@H]2C(=O)N[C@@H](Cc3ccccc3)C(=O)N2[C@H]1c1ccc(O)cc1`, the composite z-score is 0.465 in test [1]; 0.399 in test [2]; -0.0334 in [3]; 0.0116 in [4]; 0.421 in test [5]; 1.34 in test [6]. The composite z-score is 1.18 in test [7]; 0.377 in test [9]; -0.196 in test [10]; 1.11 in test [11]; 2.45 in [15]; -0.0824 in test [17]. Also, the composite z-score in test [18] was 1.07; in test [19], 0.272; in [20], -0.0685. In addition, the z-score was 1.1 (inactive) in test [8]; -1.8 (inactive) in test [12]; -0.599 (inactive) in [13]; -1.24 (inactive) in test [14]; 0.933 (inactive) in test [16].

`CC(=O)NCCCC[C@@H]1NC(=O)[C@@H]2C[C@H](C(=O)O)[C@H](c3ccc(O)cc3)N2C1=O`: the composite z-score is 0.736 in [1]; -1.54 in [2]; -0.174 in test [3]; -1.07 in test [4]; -1.09 in test [5]; 0.78 in test [6]. Further, the composite z-score was 1.42 in test [7]; -0.765 in [9]; -0.372 in test [10]; -0.728 in test [11]; 2.17 in test [15]; 0.0208 in test [17]. The composite z-score was -1.42 in [18], -1.27 in test [19] and -0.322 in test [20]. Further, the z-score was 0.785 (inactive) in test [8]; 0.611 (inactive) in test [12]; 1.36 (inactive) in test [13]; 0.442 (inactive) in [14]; 0.129 (inactive) in test [16].

Turning to `CC=CC(O)C1C=CC2C(=O)N(C)C(=O)C2N1Nc1ccc([N+](=O)[O-])cc1[N+](=O)[O-]` (stereo not given), the composite z-score in test [1] is 0.028; in test [2], -0.183; in test [3], -0.185; in test [4], -0.0156; in test [5], -0.346; in test [6], 1.2. The composite z-score was 1.29 in [7]; -0.441 in test [9]; 0.312 in [10]; 0.0758 in [11]; 3.57 in [15]; -0.0478 in test [17]. For the same compound, the composite z-score in [18] is -0.448; in [19] it was -0.44; in [20], -0.342. Moreover, the z-score is 0.639 (inactive) in [8]; 0.837 (inactive) in [12]; 0.325 (inactive) in test [13]; 1.67 (inactive) in test [14]; -1.06 (inactive) in test [16].

On to `COc1ccccc1CN1C(=O)c2ccccc2[C@](Cc2ccccc2I)(C(=O)NC(C)C)[C@@H]1c1ccc(CO)cc1`, for which the composite z-score was -0.515 in test [1]; 0.49 in test [2]; -0.0296 in [3]; 0.732 in test [4]; 1.43 in test [5]; 1.7 in [6]. The composite z-score was 1.15 in [7]; 0.614 in [9]; 0.0373 in [10]; 1.53 in test [11]; 2.05 in test [15]; -0.158 in test [17]. In addition, the composite z-score in test [18] is 1.22; in test [19], 1.06; in test [20], 0.0583. For the same compound, the z-score in test [8] was -2.79 (inactive); in [12] it was 0.188 (inactive); in test [13], 0.0889 (inactive); in test [14], 0.152 (inactive); in test [16], -1.01 (inactive).
